In the library only some 12% were active in any assay of this set; here they are far more common.
Sm TGR inh: blocks Schistosoma mansoni thioredoxin glutathione reductase | Potency, µM (series often up to 114 µM), most hits filed as inhibitors | AID 485364 | actives 3% (n = 360,000) | purified TGR, DTNB reduction, TNB absorbance 405 nm; further: nearly all actives have a fitted effect of over 60% in size
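First, TGR (20 nM dispensed) and NADPH were mixed with compound. Second, a 15 min room-temperature incubation followed. Third, further NADPH and then DTNB were added to start the reaction. Finally, TNB absorbance was monitored kinetically.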
Pf growth 96h: P. falciparum growth inhibition at 96 hours; P. falciparum luciferase reporter growth, 96 h; Potency, µM (highest dose often 28.7 µM), hits mostly inhibitors; actives 6.9% (n = 320,000)
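Luminescence readout: decreased luciferase signal marks inhibited growth of reporter-expressing P. falciparum in infected red cells (2% hematocrit, 0.05% parasitemia final), exposed to compound two generations (96 h, 37 C, 5% CO2).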
AmpC inh no detg: inhibitors of E. coli AmpC beta-lactamase without detergent; P00811; AmpC nitrocefin hydrolysis, absorbance 480 nm, 0.0001% Triton; Potency, µM (titrated, usually from 57.1 µM), usual class: inhibitors; actives 0.52% (n = 330,000); further: nearly all actives have a fitted effect of over 20% in size
Target sequence (P00811 whole entry, looked up): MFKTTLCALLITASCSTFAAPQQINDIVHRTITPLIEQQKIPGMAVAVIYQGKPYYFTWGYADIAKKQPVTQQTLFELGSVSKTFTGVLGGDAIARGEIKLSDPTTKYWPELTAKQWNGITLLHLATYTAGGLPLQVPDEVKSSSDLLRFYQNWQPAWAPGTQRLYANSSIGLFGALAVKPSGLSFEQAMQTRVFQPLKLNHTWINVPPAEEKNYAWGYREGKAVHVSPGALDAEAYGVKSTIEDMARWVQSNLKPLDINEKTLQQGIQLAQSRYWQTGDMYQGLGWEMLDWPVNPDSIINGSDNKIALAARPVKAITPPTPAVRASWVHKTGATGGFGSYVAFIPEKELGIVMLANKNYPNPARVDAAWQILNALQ
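20 mM phosphate pH 7.0 + 0.01% (detergent screen) or 0.0001% Triton X-100; 5.3 nM AmpC reagent; cpd preinc 15 min RT; nitrocefin (800 uM stock) to start; A480 q20 s × 4 min; Activity was normalised to no-enzyme and no-compound control wells.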
Pf growth 48h: P. falciparum growth inhibition at 48 hours (one generation); P. falciparum luciferase growth in erythrocytes, 48 h; actives 5.9% (n = 310,000); Potency, µM (titrated, usually from 28.7 µM), hits mostly inhibitors
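Luminescence readout; reporter = integrated firefly luciferase in P. falciparum. RBC culture at 2% hematocrit, 0.1% parasitemia final, 37 C/5% CO2; decreased signal taken as growth inhibition.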
SARS PLP yeast: blocks SARS-CoV papain-like protease in a yeast assay. S. cerevisiae expressing SARS-CoV PLpro, growth rescue. actives 0.19% (n = 330,000). Potency, µM (titrated, usually from 32.9 µM), usual class: activators; calls by dose curve; further: nearly all actives have a fitted effect of over 55% in size
AmpC detergent: blocks E. coli AmpC beta-lactamase in detergent assay; P00811; AmpC hydrolysis of nitrocefin, absorbance 480 nm, 0.01% Triton; Potency, µM (top dose mostly 114 µM), actives largely listed as inhibitors; actives 0.041% (n = 370,000); further: nearly all actives have a fitted effect of over 25% in size
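20 mM phosphate pH 7.0 + 0.01% (detergent screen) or 0.0001% Triton X-100; 5.3 nM AmpC reagent; cpd preinc 15 min RT; nitrocefin (800 uM stock) to start; A480 q20 s × 4 min; Activity was normalised to no-enzyme and no-compound control wells.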
Hits are given with their value; i = inactive; ? = inconclusive; nt = no result given; [ ] = dose if it differs, or a comment. Unless noted, the call rests on the fitted dose curve; in most records, active means well fitted curve in the direction sought with a large enough effect; inconclusive means small, poorly fitted or top-dose-only effect, or another doubt; inactive means no such curve, though single readings can be large; an effect the other way counts as inactive or inconclusive.

SMILES	Sm TGR inh	Pf growth 96h	AmpC inh no detg	Pf growth 48h	SARS PLP yeast	AmpC detergent
CC1CCCCN1C(=O)COc1ccc(S(=O)(=O)N2CCCC2)cc1[N+](=O)[O-] (stereo not drawn)	i	12µM	i	i	i	i
COc1ccc(-c2cc(C(=O)N3CCN(c4ccccc4)CC3)c3ccccc3n2)cc1	i	i	i	i	i	?
N#CCC(=O)N/N=C/c1cc(Br)ccc1OCc1cccc2ccccc12	i	?	i	13µM	i	i
COC(=O)C1=C(C)N(CCC2=CCCCC2)C(=O)C1	31.6µM	nt	i	i	i	i
COc1cc(CNCc2c[nH]c3ccccc23)cc(OC)c1	i	?	i	?	i	i
CC(=O)Nc1ccc(S(=O)(=O)N2CCN(c3nc(NC4CCCC4)c4ccccc4n3)CC2)cc1	i	?	i	2.08µM	i	i
O=C(COc1ccc(Cl)cc1)Nc1ccc2nc(SCC(=O)N3CCCC3)sc2c1	i	nt	nt	nt	nt	i
Cc1ccc(-c2nnn(CC(=O)N(CC3CCCO3)C(C(=O)NC3CCCC3)c3ccc(F)cc3)n2)o1 (stereo not drawn)	i	nt	i	12µM	i	i
COc1ccccc1N1CCN(C(=O)Nc2cccc(C)c2)CC1	i	i	i	i	i	i
CC1(C(=O)NCc2ccc(Cl)c(Cl)c2)Oc2cccnc2NC1=O (stereo not drawn)	i	5.2µM	i	?	i	i
CCC1(OC(=O)CN)C(=O)OCc2c1cc1n(c2=O)Cc2cc3ccccc3nc2-1 (stereo not drawn)	i	0.93µM	i	1.7µM	i	i
CSc1nnc(N2C(=O)C(O)=C(C(=O)c3ccco3)C2c2ccccc2)s1 (stereo not drawn)	?	i	i	i	i	i
COc1ccccc1NC(=O)CC1Sc2ccc(C(F)(F)F)cc2NC1=O (stereo not drawn)	i	nt	nt	nt	nt	i
Clc1ccc2c(N/N=C/c3cccnc3)ccnc2c1	i	0.828µM	i	0.657µM	i	i
Cc1sc(NC(=O)c2ccccc2)c(C#N)c1-c1ccccc1	i	4.1µM	25µM	i	i	i
O=C(NCCCN1CCCC1=O)c1ccc(Cl)c(S(=O)(=O)N2CCCCC2)c1	i	5.2µM	i	8.3µM	i	i
Cc1ccc(CN2CCN(CC(=O)N/N=C/c3ccccc3F)CC2)cc1	i	i	i	i	i	i
CN(C)c1cccc2c1c(NC(=O)Nc1ccccc1)nn2C	?	9.3µM	i	?	i	i
CC(C)c1ccc(/C=C2\SC(=S)N(CCC(=O)N3CCCCC3CCO)C2=O)cc1 (stereo not drawn)	i	9.3µM	i	i	i	?
Cc1ccn2c(NCc3ccc4c(c3)OCO4)c(-c3ccc(O)cc3)nc2c1	i	?	i	nt	7.9µM	?
CC(=O)N1c2ccc(S(=O)(=O)NCc3ccc(Cl)cc3)cc2CC1C (stereo not drawn)	i	nt	nt	nt	nt	i
CCOC(=O)c1c(C)[nH]c(C)c1C(=O)CSc1nc2ccccc2[nH]1	i	i	i	i	i	i
Cc1ccc(NC(=O)C2CCCN(c3ncnc4c3nc3n4CCCCC3)C2)nc1 (stereo not drawn)	i	i	i	?	i	i
O=C(CN(Cc1ccccc1Cl)C(=O)Cn1nnc(-c2cccs2)n1)NCC1CCCO1 (stereo not drawn)	i	1.2µM	i	i	?	i
O=C(NCCNc1ccnc2cc(Cl)ccc12)c1ccccc1F	i	i	i	0.47µM	i	?
SMILES	Sm TGR inh	Pf growth 96h	AmpC inh no detg	Pf growth 48h	SARS PLP yeast	AmpC detergent
Cc1cc(C[n+]2ccccc2)c2nsnc2c1	i	nt	i	2.1µM	i	?
CC(=Nc1ccccc1)C1=C(O)CCCC1=O	i	12µM	i	i	?	i
Cc1cc2oc3c(c(=O)c2cc1C)C(c1ccc(C(C)C)cc1)N(c1nc(C)c(C)s1)C3=O (stereo not drawn)	i	nt	nt	nt	nt	i
O=c1c2c(nc3c(-c4ccc(Cl)cc4)c[nH]n13)CCC2	i	i	i	10µM	i	i
COCCOC(=O)c1[nH]c2c(c1C)C(=O)CC(c1cc(OC)c(OC)c(OC)c1)C2 (stereo not drawn)	i	9.3µM	i	5.2µM	i	i
Cc1noc(C)c1COc1ccc(C(=O)NCc2cccs2)cc1	nt	nt	i	nt	i	nt
C=CCN=C(NC#N)SC	i	i	i	0.233µM	i	i
CC(=O)CCC(=O)O	nt	i	nt	i	nt	nt
CCOC(=O)N1CCN(Cc2nc3cc([N+](=O)[O-])ccc3n2C)CC1	i	i	i	i	i	?
Cc1ccc(SC[C@H](CC(C)C)N2CCN(CCc3ccccc3)CCC2=O)cc1	i	?	i	?	i	i
Cc1ccc(S(=O)(=O)n2nc(OC(=O)c3cccs3)cc2N)cc1	i	i	i	i	i	i
COC(=O)[C@@]1(Cc2ccc(OC)cc2)[C@@H]2C(=CC(=O)[C@H]2CC(=O)C(=O)N(C)C)CN1C(=O)c1ccccc1	?	9.3µM	i	15µM	i	i
COCCCNC(=O)Cn1c(=O)n(-c2cccc(C)c2)c(=O)c2c3c(sc21)CN(C(C)=O)CC3	i	nt	nt	nt	nt	i
O=c1c2ccccc2nc(/C=C/c2ccc([N+](=O)[O-])o2)n1CCCO	18µM	2.6µM	i	?	i	i
Cc1ccc(CN2CCNC(=O)C2CC(=O)O)cc1 (stereo not drawn)	35µM	i	i	i	i	i
Cc1ccc(C(=O)Cn2c(=N)n(CCN3CCOCC3)c3ccccc32)cc1	i	?	i	9.3µM	i	i
CCOc1ccc(OCc2ccc(C(=O)NC(C)C)o2)cc1	i	11.7µM	i	?	i	i
Cc1ccsc1/C=C1\SC(=S)N(CC2CCCO2)C1=O (stereo not drawn)	nt	1.3µM	i	i	i	i
CCC(C)(C)n1nnnc1C(c1ccccc1)N1CCN(Cc2ccccc2)CC1 (stereo not drawn)	i	?	i	?	i	i
COc1ccc(OC)c(NC(=S)NN2CCOCC2)c1	i	i	i	i	i	i
CCC(=O)N1c2ccc(S(=O)(=O)CCC(=O)NCc3ccc(OC)cc3)cc2CC1C (stereo not drawn)	i	nt	nt	nt	nt	i
O=C(CN(c1ccccc1)S(=O)(=O)c1ccccc1[N+](=O)[O-])N1CCCC1	i	i	i	?	i	i
N#Cc1cc(C#N)c(SCC(=O)N2CC(=O)Nc3ccccc32)nc1N	i	?	i	?	i	i

Assay outcomes from PubChem.
